# TWEAK-Fn14 inh – inhibitors of TWEAK-Fn14 signaling, primary screen, luciferase reporter cells, uHTS; 2% of 360,000 active; TWEAK-stimulated Fn14 reporter cells, luciferase luminescence, 8 h; inhibition, % at 10 µM; in the data active means inhibition above about 50%
# HSF1 inh – HSF1 inhibitors in luciferase reporter cells, primary screen, cell-based, NIH3T3, luminescence; NIH3T3-HGL HSE-luciferase, MG132-induced, luminescence 8 h; hits give low values; activity change, negative = inhibition, % at 7.5 µM (by protocol); 0.77% of 300,000 active;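 active means more than half of replicate wells show activity change below -50%, luminescence cut by over half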;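 further: luciferase reports HSF-1 transcriptional activity via heat shock element; 0% = median of DMSO wells and -100% = zero luminescence signal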
# HSF1 activator – HSF-1 activators, primary screen, NIH3T3-HGL cells, MG132 stress, luminescence, single point; 1.7% of 300,000 active; NIH3T3-HGL HSF-1 luciferase reporter, 8 h; 100% = twice DMSO control signal; activation, % at 9 µM; AID 504408, 2011;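 active means mean replicate activation of at least 50% with a set share of replicates each reaching 50%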;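 further: 0% = median of the neutral control wells and 100% = twice that signal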
# TROY NFkB inh – inhibitors of TROY-driven NF-kB signaling, primary screen, Q293 LMP1-TROYcd cells, NF-kB luciferase, uHTS. Q293 LMP1-TROYcd NF-kB luciferase reporter, 4 h. inhibition, % at 10 µM. 0.98% of 360,000 active. AID 1347056, 2019;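 active means compounds whose plate-normalised and pattern-corrected inhibition of the luciferase reporter signal at the single screening dose is 50% or more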
# LMP1 NFkB inh – EBV LMP1-driven NF-kappaB luciferase reporter inhibitors, primary screen, cell-based, luminescence, single point | LMP1-induced NF-kappaB luciferase reporter cells | inhibition, % at 12.5 µM | 0.69% of 350,000 active | AID 504558, 2011; in the data active means inhibition above about 41%;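 further: 0% = neutral control wells and 100% = reference inhibitor control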
# LGR2 inh – inhibitors of bursicon-induced LGR2 CRE-luciferase signal, primary screen, cell-based, HEK293, CRE-luciferase reporter, bursicon stimulation. bursicon-stimulated, 4 h. inhibition, % at 9.99 µM. 0.35% of 380,000 active. AID 720647, 2013;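 active means drop in luminescence signal, shown as inhibition above about 50% in the replicate tests, limit read from the data, passing the limit was not always enough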;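 further: agonist challenge used bursicon conditioned medium at about half maximal strength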
# * = called active by the depositor; nt = no result given. Only some compounds are listed: those with a hit (about 3.6% of all), similar ones and a draw of the others.
SMILES,TWEAK-Fn14 inh,HSF1 inh,HSF1 activator,TROY NFkB inh,LMP1 NFkB inh,LGR2 inh
S=C(Nc1ccc(Cl)cc1)c1nc2ccccc2s1,1,-26,-36,-45,-16,nt
Cc1ccc(OCC(=O)NNC(=S)NC(=O)C2CCCCC2)c(C)c1,-3,-2,6,36,45*,nt
Cc1ccc(S(=O)(=O)NCC[C@H]2CC[C@@H](NC(=O)Nc3ccccc3F)[C@H](CO)O2)cc1,nt,nt,nt,nt,nt,-9
CCn1c(SCC(=O)N/N=C/C=C/c2ccco2)nc2ccccc21,-6,47,78*,9,0,18
Cc1cccc(Cn2c(O)c(N=NC(=S)Nc3ccccc3F)c3ccccc32)c1,4,-27,-20,-13,39,-11
O=C(Nc1ccccc1F)C(=Cc1sc(N2CCOCC2)nc1-c1ccccc1)C(=O)Nc1ccccc1F,19,16,64*,-28,0,2
COc1cc(NS(C)(=O)=O)c(OC)cc1NC(=O)c1ccccc1,57*,-9,2,-14,-25,nt
CN1C(=O)c2cc(NC(=O)c3cccs3)ccc2OC[C@@H]2O[C@@H](CC(=O)O)CC[C@@H]21,nt,nt,nt,nt,nt,12
CCOC(=O)C1=C(N)N(c2ccccc2)C2=C(C(=O)CCC2)C1c1cccnc1 (configuration not stated),52*,-3,0,14,-1,15
CN1C(=O)c2cc(NS(=O)(=O)c3ccccc3Cl)ccc2OC[C@@H]2O[C@@H](CC(=O)O)CC[C@@H]21,nt,nt,nt,nt,nt,15
COc1ccc(C)cc1NC(=O)N1CCCc2ccccc21,55*,-38,-44,70*,-4,-26
CCc1ccc(/C=C2\SC(=S)N(CCCC(=O)Nc3cc(C)on3)C2=O)cc1,70*,nt,nt,81*,37,18
O=[N+]([O-])c1cccc(-c2nc(-c3ccccc3)c(-c3cccs3)[nH]2)c1,12,4,-1,10,-2,2
Cc1nn(-c2ccccc2)c(Cl)c1/C=N/Nc1nc2ccccc2n1C,-3,29,63*,-4,-23,-96
COc1ccc2c3c(n(C)c2c1)[C@@H](CO)N(C(=O)C1CCOCC1)CC31CCN(C(=O)C2CCOCC2)CC1,nt,nt,nt,nt,nt,-6
COc1ccc(OC)c(NC(=O)CS(=O)(=O)c2ccccc2)c1,1,3,-7,5,6,-21
COc1ccc(C(=O)Nc2ccc(N3CCCC3)cc2)cc1,-50,7,12,-41,11,nt
N#Cc1ccc(CSc2nc(N)cc(N)n2)cc1,-21,35,74*,-8,1,21
CO[C@@H]1CN(C)C(=O)c2cc(NS(C)(=O)=O)ccc2OC[C@H](C)N(C(=O)c2ccc3c(c2)OCO3)C[C@@H]1C,nt,nt,nt,nt,nt,-9
CC1(C)Oc2ccc(NC(=O)C3COc4ccccc4O3)cc2O1 (configuration not stated),42,-11,-25,54*,-7,nt
COc1ccc(CN(C)C[C@@H]2OCCCC[C@H](C)Oc3ccc(NS(=O)(=O)c4cn(C)cn4)cc3C(=O)N([C@H](C)CO)C[C@H]2C)cc1,nt,nt,nt,nt,nt,-17
CN1C(=O)c2cc(NC(=O)c3cccc(F)c3)ccc2OC[C@@H]2O[C@H](CC(=O)NCc3ccccc3)CC[C@@H]21,nt,nt,nt,nt,nt,14
Cc1ccc2sc(N(CCCN(C)C)C(=O)CCS(=O)(=O)c3ccccc3)nc2c1C,63*,75,111*,-22,8,5
Cn1c(=O)c2[nH]c(CCCCCCCCc3nc4ccccc4[nH]3)nc2n(C)c1=O,70*,nt,nt,41,21,22
CCCN(C)C[C@@H]1OCCCC[C@@H](C)Oc2ccc(NS(=O)(=O)c3ccccc3)cc2C(=O)N([C@H](C)CO)C[C@@H]1C,nt,nt,nt,nt,nt,-6
COc1ccc(/C=C/C(=O)c2ccc3c4c(cccc24)CC3)cc1OC,52*,14,8,-7,11,-22
c1ccc(COc2ccc(-c3cc4nc(NCCOc5ccccc5)ccn4n3)cc2)cc1,42,nt,nt,-2,nt,-35
Cc1c(C(=O)OCCOc2ccccc2)[nH]c2c1C(=O)CCC2,82*,0,-4,66*,6,nt
C/C=C/c1cccc(-c2nc(C(=O)NCCC)cc3c2[C@H](CCO)N([S@@](=O)C(C)(C)C)C3)c1,nt,nt,nt,nt,nt,7
